Sampled rows, rich in hits. Any-hit rate of the full collection: about 7.7%.
TbPYK inhibitor = qHTS of Trypanosoma Brucei Inhibitors. Potency, µM (series often up to 76.8 µM), without a hit: at the highest dose activity, negative = inhibition, most hits filed as inhibitors. TbPYK enzyme, Kinase-Glo Plus ATP luminescence, 45 min. 410,000 compounds, 0.12% hits. AID 624173, 2012; also: potency is read from the fitted curve at half-maximal effect; nearly all actives have a fitted effect of over 50% in size
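Readout: single end-point luminescence (Kinase-Glo Plus, 10 min). Reaction conditions were TbPYK/substrate plus 130 uM ADP, 45 min at RT, pH 7.2 TEA buffer. No-enzyme wells served as controls, and data were normalized before concentration-response fitting.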
FBPA Giardia inh = qHTS Assay for Inhibitors of Fructose-1,6-bisphosphate Aldolase from Giardia Lamblia | A8B2U2 | purified Giardia FBPA | Potency, µM (top dose mostly 59.6 µM), inactives show at the highest dose activity, negative = inhibition, actives largely listed as inhibitors | 290,000 compounds, 0.71% hits | AID 2451, 2010; also: potency is read from the fitted curve at half-maximal effect; nearly all actives have a fitted effect of over 55% in size
Target sequence (A8B2U2 whole entry, looked up): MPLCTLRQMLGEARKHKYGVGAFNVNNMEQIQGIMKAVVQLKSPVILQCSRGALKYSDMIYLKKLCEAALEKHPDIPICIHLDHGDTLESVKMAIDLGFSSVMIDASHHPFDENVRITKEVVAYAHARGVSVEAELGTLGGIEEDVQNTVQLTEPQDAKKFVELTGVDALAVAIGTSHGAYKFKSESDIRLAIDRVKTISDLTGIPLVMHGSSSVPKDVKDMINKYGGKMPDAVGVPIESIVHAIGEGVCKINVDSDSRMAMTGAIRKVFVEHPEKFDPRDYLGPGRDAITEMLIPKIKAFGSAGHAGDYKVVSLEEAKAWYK
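40 nM FBPA preincubated 10 min at RT with compound (up to 57.5 uM final), then substrate plus GAPDH/TPI/NAD/arsenate coupling and diaphorase/resazurin added. Fluorescence read after 20 min at RT, 525/598 nm.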
FMDV antiviral = High Throughput Screening for Foot and Mouth Disease Virus Antivirals | FMDV antiviral cell-based qHTS | 410,000 compounds, 1.2% hits | Potency, µM (top dose mostly 57.9 µM), without a hit: at the highest dose activity change, negative = inhibition, hits mostly inhibitors; calls by dose curve; tested in HEK293T cells; also: read-out not given here; potency is read from the fitted curve at half-maximal effect; nearly all actives have a fitted effect of over 45% in size
HCMV antiviral = qHTS Assay for inhibitors of the human cytomegalovirus (HCMV). HFF cells, HCMV-luciferase reporter, 72 h; hits give low values. activity change, negative = inhibition, % at 57.5 µM. 410,000 compounds, 4.5% hits; in the data active = activity change below about -60%; inconclusive = no clear call, values can overlap the other calls; inactive = above about -39%
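Screen run at 2 compound doses on HFFs infected with reporter HCMV, MOI 1 PFU/cell. Luciferase activity from cell lysates at 72 h post infection gave inhibition relative to buffer-only and Salinomycin wells.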
RE007 growth inh = qHTS Assay for Inhibitors of the HIV-1 protein Vpr | S. pombe RE007 Vpr strain, BacTiter-Glo ATP luminescence, 24 h | Potency, µM (series often up to 92.2 µM), for inactives: at the top dose activity change, negative = less growth, most hits filed as inhibitors | 360,000 compounds, 0.21% hits | AID 651644, 2012; active = well fitted falling curve with a large enough effect; inconclusive = small, poorly fitted or top-dose-only effect; inactive = no such curve, though single readings can be large or run the other way; also: potency is read from the fitted curve at half-maximal effect; nearly all actives have a fitted effect of over 50% in size
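Fission yeast RE007 carrying one integrated HIV-1 vpr copy, seeded at OD 0.01 in PMG+AL medium with 23 nL pinned compound. Grown 24 h at 30 degrees; viability read by BacTiter-Glo luminescence after 5 min.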
Sm TGR block = qHTS Assay for the Inhibitors of Schistosoma Mansoni Peroxiredoxins; purified TGR, DTNB reduction, TNB absorbance 405 nm; AID 485364, 2010; 360,000 compounds, 3% hits; Schistosoma mansoni thioredoxin glutathione reductase (TGR), Q962Y6; Potency, µM (titrated, usually from 114 µM), without a hit: at the highest dose activity change, negative = inhibition, actives largely listed as inhibitors; also: potency is read from the fitted curve at half-maximal effect; nearly all actives have a fitted effect of over 60% in size
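First, TGR (20 nM dispensed) and NADPH were mixed with compound. Second, a 15 min room-temperature incubation followed. Third, further NADPH and then DTNB were added to start the reaction. Finally, TNB absorbance was monitored kinetically.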
* hit, by the source's call; ? = inconclusive; . = not tested or not shown; [ ] = dose if it differs, or a comment. Unless noted, calls follow the shape of the dose curve; as a rule, active = well fitted curve in the direction sought with a large enough effect; inconclusive = small, poorly fitted or top-dose-only effect, or another doubt; inactive = no such curve, though single readings can be large; an effect the other way counts as inactive or inconclusive. % is scaled to controls: 0 for no effect and ±100 for the full control effect.

SMILES	TbPYK inhibitor	FBPA Giardia inh	FMDV antiviral	HCMV antiviral	RE007 growth inh	Sm TGR block
CCCCn1cc(S(=O)(=O)c2ccccc2)c(=O)c2cc(F)c(N3CCC(C)CC3)cc21	-3%	.	-16%	3	.	0%
CCN(CC)S(=O)(=O)c1ccc(NC(=O)Nc2cccc(C(F)(F)F)c2)cc1	-18%	0%	?	-105*	8%	4%
CC(=O)Oc1c2c(c(CC=C(C)C)c3c1C(=O)C1=CC4CC5C(C)(C)OC(C/C=C(\C)C(=O)O)(C4=O)[C@]15O3)OC(C)(CCC=C(C)C)C=C2 (stereo partly specified)	.	-10%	4µM*	.	.	.
CCCCCCCCCCCCCCCCCCNc1ccn(C2OC(COP(=O)(O)OCC3OC(n4cc(F)c(=O)[nH]c4=O)CC3O)C(O)C2O)c(=O)n1 (stereo unspecified)	2%	.	-5%	-88*	18%	.
COc1ccccc1C1=NNC(=Nc2cccc(S(=O)(=O)N(C)C)c2)SC1	-26%	-30%	?	-80*	-8%	6%
COC(=O)[C@]12CCCCC=C1N(Cc1ccc3c(c1)OCO3)C(=O)[C@H](CC(=O)NCc1cccc3ccccc13)C2	.	.	-11%	-61*	0%	.
CCOc1ccc(-c2nonc2NC(=O)c2oc3cc(Br)ccc3c2C)cc1	-1%	.	-26%	?	.	4%
CC(C)C(=O)N1c2ncnn2C2(CCCCC2)[C@@H]2CCCC[C@@H]21	0%	.	-27%	-111*	.	-23%
Cc1cc(=O)n2nc(N3CCCC(C(=O)NC4CCC(C)CC4)C3)sc2n1 (stereo unspecified)	2%	.	3%	-61*	-3%	3%
CCCn1c2ccccc2c2cnn(CC(=O)N(C)c3ccc(F)cc3)c(=O)c21	-1%	.	?	-6	.	0%
COc1ccc(Nc2cc(C(=O)NCCCN(C)Cc3ccccc3)c3ccccc3n2)cc1	4%	.	-13%	-93*	.	0%
CC(=O)Oc1cccc(N2C(=O)c3cccc4c([N+](=O)[O-])ccc(c34)C2=O)c1	9%	2%	-11%	-94*	4%	1%
COC(=O)c1ccc(CCc2cc(O)ccc2O)cc1	?	.	-10%	.	11µM*	.
COc1ccc(CNC(=O)C2CCCN(C(=O)c3cnn(-c4ccc(F)cc4)c3-n3cccc3)C2)cc1 (stereo unspecified)	-3%	.	?	17	.	2%
COC(=O)c1scc(-c2ccc(C)cc2)c1S(=O)(=O)Nc1ccc(OC(F)(F)F)cc1	-2%	.	-2%	-11	.	?
CCOc1ccc(C=C2C(=O)NC(=S)NC2=O)cc1OCC	?	.	?	-29	21%	.
Cc1cccc(N2CCN(C(=O)CCNS(=O)(=O)c3cccs3)CC2C)c1 (stereo unspecified)	4%	-3%	10%	6	7%	-2%
S=C(Nc1ccc2nccnc2c1)N1CCOCC1	-3%	14µM*	10%	16	14%	-29%
O=C(NCCc1ccccc1)c1cc(Sc2ccc(F)cc2F)nc2ccccc12	5%	.	-17%	1	.	2%
CS(=O)(=O)c1ccc(Sc2nc3ccccc3[nH]2)c([N+](=O)[O-])c1	4%	-14%	-19%	?	18%	-15%
CC(=O)Nc1ccc(S(=O)(=O)Oc2ccc(C(=S)N3CCC(O)CC3)cc2)cc1	-20%	12%	?	-72*	-3%	-2%
O=C(N/N=C\c1cn(-c2ccccc2)nc1-c1ccccc1)c1ccc(Br)o1	-14%	-2%	?	75	-14%	14%
O=C(Oc1ccccc1N1C(=O)C2CCCCC2C1=O)c1ccccc1F (stereo unspecified)	-1%	3%	-17%	108	-9%	0%

From PubChem BioAssay
